Test results from PubChem BioAssay (Tox21).
Records with an inconclusive call do not appear. Where a call stands in place of a potency, no number is given. Values without a mark were called inactive. Active and inactive are the calls of the source. Calls come from the whole dose curve; as a rule, active = well fitted curve in the direction sought with a large enough effect in the repeat runs; inconclusive = weak or mixed curves; inactive = no such curve, though single readings can be large; an effect the other way counts as inactive or inconclusive.

Assays:
[1] = target: Cytochrome P450 2D6 (Homo sapiens) (UniProt P10635); assay: Cytochrome P450 Family 2 Subfamily D Member 6 (CYP2D6) small molecule antagonists: luciferase reporter qHTS assay (AID 1671196); note: nearly all actives have a fitted effect of over 50% in size; note: potency is the fitted concentration of half-maximal effect
Sequence of Cytochrome P450 2D6 (Homo sapiens) (P10635 whole entry, looked up): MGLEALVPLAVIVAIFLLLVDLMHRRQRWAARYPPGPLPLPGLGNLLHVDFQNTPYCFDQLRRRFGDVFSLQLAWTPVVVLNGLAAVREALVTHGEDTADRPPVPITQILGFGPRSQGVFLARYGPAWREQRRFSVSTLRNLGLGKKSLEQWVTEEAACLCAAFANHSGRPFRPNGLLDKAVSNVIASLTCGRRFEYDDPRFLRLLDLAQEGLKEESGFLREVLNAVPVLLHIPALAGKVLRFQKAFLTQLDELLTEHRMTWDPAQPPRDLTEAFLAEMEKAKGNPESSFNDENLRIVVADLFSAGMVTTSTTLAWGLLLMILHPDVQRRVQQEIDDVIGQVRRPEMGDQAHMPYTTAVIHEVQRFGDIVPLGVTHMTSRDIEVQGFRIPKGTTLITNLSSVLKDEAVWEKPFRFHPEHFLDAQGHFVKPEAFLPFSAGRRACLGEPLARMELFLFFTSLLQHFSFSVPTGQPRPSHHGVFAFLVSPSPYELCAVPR
Summary of the method: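 Inhibition of CYP2D6 was gauged by loss of luminescence, since light produced tracks the luciferin generated from a proluciferin substrate. A 10 min room-temperature preincubation preceded 1 h NADPH-supported turnover.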

[2] = target: Cytochrome P450 2C19 (Homo sapiens) (UniProt P33261); assay: Cytochrome P450 Family 2 Subfamily C Member 19 (CYP2C19) small molecule antagonists: luciferase reporter qHTS assay (AID 1671197); note: nearly all actives have a fitted effect of over 65% in size; note: potency is the fitted concentration of half-maximal effect
Sequence of Cytochrome P450 2C19 (Homo sapiens) (P33261 whole entry, looked up): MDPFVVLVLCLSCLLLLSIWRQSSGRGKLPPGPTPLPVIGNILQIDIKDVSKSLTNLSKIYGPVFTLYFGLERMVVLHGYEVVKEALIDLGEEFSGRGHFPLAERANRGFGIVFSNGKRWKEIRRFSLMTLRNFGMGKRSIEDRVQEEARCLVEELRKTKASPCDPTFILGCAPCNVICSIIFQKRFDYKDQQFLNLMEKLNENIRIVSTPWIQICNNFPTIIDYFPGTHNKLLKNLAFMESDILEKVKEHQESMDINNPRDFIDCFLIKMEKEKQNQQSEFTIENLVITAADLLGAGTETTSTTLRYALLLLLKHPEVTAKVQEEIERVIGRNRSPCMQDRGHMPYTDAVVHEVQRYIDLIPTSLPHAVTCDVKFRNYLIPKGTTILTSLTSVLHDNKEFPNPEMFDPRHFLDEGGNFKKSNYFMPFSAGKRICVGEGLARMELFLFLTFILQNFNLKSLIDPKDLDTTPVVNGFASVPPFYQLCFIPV
Summary of the method: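 Quantitative high-throughput screen of the Tox21 library using CYP2C19 with proluciferin substrate. Reaction: NADPH regeneration, 37C, 1 h, after 10 min compound preincubation at room temperature. Readout: luminescence.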

[3] = target: Cytochrome P450 2C9 (Homo sapiens) (UniProt P11712); assay: Cytochrome P450 Family 2 Subfamily C Member 9 (CYP2C9) small molecule antagonists: luciferase reporter qHTS assay (AID 1671198); note: nearly all actives have a fitted effect of over 50% in size; note: potency is the fitted concentration of half-maximal effect
Sequence of Cytochrome P450 2C9 (Homo sapiens) (P11712 whole entry, looked up): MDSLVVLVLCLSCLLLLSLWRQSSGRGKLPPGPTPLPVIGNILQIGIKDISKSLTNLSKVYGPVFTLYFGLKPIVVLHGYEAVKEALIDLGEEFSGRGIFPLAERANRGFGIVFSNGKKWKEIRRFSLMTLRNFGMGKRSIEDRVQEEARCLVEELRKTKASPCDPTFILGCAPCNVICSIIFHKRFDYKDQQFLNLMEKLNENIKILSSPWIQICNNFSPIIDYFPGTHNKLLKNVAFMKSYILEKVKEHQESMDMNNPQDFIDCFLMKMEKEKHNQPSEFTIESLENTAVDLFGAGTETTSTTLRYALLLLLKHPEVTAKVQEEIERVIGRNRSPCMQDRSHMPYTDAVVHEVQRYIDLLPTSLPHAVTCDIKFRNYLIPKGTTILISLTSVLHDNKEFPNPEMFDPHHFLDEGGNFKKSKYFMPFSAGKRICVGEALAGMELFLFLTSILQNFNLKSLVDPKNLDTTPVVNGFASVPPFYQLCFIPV
Summary of the method: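 P450-Glo proluciferin substrate with CYP2C9 enzyme; 10 min RT preincubation, then NADPH regeneration 1 h at 37C; luciferin detection reagent 20 min RT, luminescence in relative luminescence units.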

[4] = target: Cytochrome P450 1A2 (Homo sapiens) (UniProt P05177); assay: Cytochrome P450 Family 1 Subfamily A Member 2 (CYP1A2) small molecule antagonists: luciferase reporter qHTS assay (AID 1671199); note: nearly all actives have a fitted effect of over 50% in size; note: potency is the fitted concentration of half-maximal effect
Sequence of Cytochrome P450 1A2 (Homo sapiens) (P05177 whole entry, looked up): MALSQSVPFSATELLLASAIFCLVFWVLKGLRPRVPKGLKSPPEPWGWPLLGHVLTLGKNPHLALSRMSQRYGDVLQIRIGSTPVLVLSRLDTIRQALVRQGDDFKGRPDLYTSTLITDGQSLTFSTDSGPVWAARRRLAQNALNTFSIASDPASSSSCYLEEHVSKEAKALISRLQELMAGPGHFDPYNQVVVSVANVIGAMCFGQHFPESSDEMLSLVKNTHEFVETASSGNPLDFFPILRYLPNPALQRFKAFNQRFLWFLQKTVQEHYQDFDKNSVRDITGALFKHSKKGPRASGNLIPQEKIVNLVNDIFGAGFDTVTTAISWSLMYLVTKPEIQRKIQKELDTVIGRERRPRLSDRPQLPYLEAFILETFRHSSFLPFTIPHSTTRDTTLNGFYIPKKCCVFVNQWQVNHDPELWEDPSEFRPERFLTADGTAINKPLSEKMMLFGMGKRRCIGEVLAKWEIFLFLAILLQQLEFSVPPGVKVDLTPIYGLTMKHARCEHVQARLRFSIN
Summary of the method: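 Signal from luciferin formed by CYP1A2 from a proluciferin substrate is read as luminescence, expressed in relative luminescence units. Compounds sit with enzyme 10 min, NADPH-driven reaction runs 1 h, all at room temperature.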

[5] = target: Voltage-gated inwardly rectifying potassium channel KCNH2 (Homo sapiens) (UniProt Q12809); assay: Human Ether-a-go-go-Related Gene (hERG) channel small molecule antagonists: fluorescence cell-based qHTS assay (AID 1671200);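 note: hERG-expressing U2OS cells given a thallium stimulus after FluxOR II dye loading; series mostly up to about 77 µM; nearly all actives have a fitted effect of over 50% in size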
Sequence of Voltage-gated inwardly rectifying potassium channel KCNH2 (Homo sapiens) (Q12809 whole entry, looked up): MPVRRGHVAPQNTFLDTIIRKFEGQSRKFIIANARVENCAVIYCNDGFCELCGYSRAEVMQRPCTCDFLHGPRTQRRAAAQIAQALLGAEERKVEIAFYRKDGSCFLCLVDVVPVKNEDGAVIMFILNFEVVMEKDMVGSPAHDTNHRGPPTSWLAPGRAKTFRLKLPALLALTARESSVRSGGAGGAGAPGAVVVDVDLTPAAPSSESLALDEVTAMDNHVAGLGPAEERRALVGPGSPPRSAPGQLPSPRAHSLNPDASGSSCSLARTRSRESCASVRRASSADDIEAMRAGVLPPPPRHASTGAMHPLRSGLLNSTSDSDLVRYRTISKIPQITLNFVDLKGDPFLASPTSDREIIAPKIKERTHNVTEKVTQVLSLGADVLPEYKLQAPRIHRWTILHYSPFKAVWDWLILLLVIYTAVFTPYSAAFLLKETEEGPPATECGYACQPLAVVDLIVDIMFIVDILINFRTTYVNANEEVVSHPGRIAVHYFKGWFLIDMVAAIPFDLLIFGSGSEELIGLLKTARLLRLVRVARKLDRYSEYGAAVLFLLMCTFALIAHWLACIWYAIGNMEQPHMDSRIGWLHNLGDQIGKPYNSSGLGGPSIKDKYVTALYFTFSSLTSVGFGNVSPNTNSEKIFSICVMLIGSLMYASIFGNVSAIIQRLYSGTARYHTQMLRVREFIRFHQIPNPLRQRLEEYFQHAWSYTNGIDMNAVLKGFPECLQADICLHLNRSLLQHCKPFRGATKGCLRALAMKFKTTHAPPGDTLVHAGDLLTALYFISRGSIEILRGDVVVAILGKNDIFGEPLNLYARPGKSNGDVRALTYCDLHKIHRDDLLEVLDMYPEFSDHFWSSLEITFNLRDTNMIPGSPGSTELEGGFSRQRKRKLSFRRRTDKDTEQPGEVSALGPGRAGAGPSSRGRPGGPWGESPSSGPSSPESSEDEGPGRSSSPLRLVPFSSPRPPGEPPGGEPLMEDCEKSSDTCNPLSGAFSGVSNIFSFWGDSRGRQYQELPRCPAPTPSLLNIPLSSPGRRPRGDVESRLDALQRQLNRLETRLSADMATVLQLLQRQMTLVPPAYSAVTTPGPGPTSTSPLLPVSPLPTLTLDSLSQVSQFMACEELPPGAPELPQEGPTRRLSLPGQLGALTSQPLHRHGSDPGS
Summary of the method: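 Kinetic two-minute fluorescence traces, sampled at 1 s, were collected following thallium stimulus of U2OS cells (1000 per well) that had been cultured overnight at 37 C and loaded with FluxOR II.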

[6] = target: Cytochrome P450 3A4 (Homo sapiens) (UniProt P08684); assay: Cytochrome P450 Family 3 Subfamily A Member 4 (CYP3A4) small molecule antagonists: luciferase reporter qHTS assay (AID 1671201); note: nearly all actives have a fitted effect of over 50% in size; note: potency is the fitted concentration of half-maximal effect
Sequence of Cytochrome P450 3A4 (Homo sapiens) (P08684 whole entry, looked up): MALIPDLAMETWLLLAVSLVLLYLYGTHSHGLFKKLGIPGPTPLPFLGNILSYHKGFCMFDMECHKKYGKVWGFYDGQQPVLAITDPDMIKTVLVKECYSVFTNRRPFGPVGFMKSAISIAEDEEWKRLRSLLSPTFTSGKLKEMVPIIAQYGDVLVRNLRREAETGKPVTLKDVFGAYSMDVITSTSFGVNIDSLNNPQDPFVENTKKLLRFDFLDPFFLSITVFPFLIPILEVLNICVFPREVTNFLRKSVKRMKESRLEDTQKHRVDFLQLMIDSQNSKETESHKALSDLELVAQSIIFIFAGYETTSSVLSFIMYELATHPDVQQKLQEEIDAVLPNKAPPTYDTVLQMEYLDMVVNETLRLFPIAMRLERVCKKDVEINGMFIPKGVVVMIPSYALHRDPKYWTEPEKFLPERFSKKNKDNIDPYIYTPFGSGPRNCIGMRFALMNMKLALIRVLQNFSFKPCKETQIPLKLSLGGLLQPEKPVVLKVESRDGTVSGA
Summary of the method: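 Proluciferin-to-luciferin conversion by CYP3A4, NADPH-regenerated, 1 h RT; luminescence read as RLU. Ketoconazole as control.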

| Compound | Potency [1] | Potency [2] | Potency [3] | Potency [4] | Potency [5] | Potency [6] |
| --- | --- | --- | --- | --- | --- | --- |
| CCCCOC(=O)C(C)O (configuration not stated) | inactive | inactive | inactive | inactive | inactive | inactive |
| O=C(O)CONC(=O)c1ccccc1 | inactive | inactive | inactive | inactive | inactive | inactive |
| CC(C)[C@H]1CC[C@H](C)C[C@@H]1O | inactive | inactive | inactive | inactive | inactive | inactive |
| CO/N=C(/C(=O)N[C@@H]1C(=O)N2C(C(=O)[O-])=C(C[n+]3ccn4ncccc43)CS[C@H]12)c1nsc(N)n1 | inactive | inactive | inactive | 27.5 µM (active) | inactive | inactive |
| N#Cc1cscn1 | inactive | inactive | inactive | inactive | inactive | inactive |
| O=C[O][Al]([O]C=O)[O]C=O | inactive | inactive | inactive | inactive | inactive | inactive |
| OCC1CCC(CO)CC1 (configuration not stated) | inactive | inactive | inactive | inactive | inactive | inactive |
| C/C=C(\C)C(C)=O | inactive | inactive | inactive | inactive | inactive | inactive |
| CNCCS(=O)(=O)O | inactive | inactive | inactive | 35.9 µM (active) | inactive | inactive |
| CC(=O)CCC1=C(C)CCCC1(C)C | inactive | 35.6 µM (active) | 31.7 µM (active) | 39.9 µM (active) | inactive | 10 µM (active) |
| C=Cc1ccc(C(C)(C)C)cc1 | inactive | inactive | inactive | inactive | inactive | inactive |
| CCCCOC(=O)[C@H](C)O | inactive | inactive | inactive | inactive | inactive | inactive |
| CC(=O)c1cc(C)oc1C | inactive | 32.9 µM (active) | inactive | inactive | inactive | inactive |
| CC(C)C1OCCN1CCOC(=O)NCCCCCCNC(=O)OCCN1CCOC1C(C)C (configuration not stated) | 63.3 µM (active) | 35.6 µM (active) | inactive | inactive | inactive | 10 µM (active) |
| C/C(CC(C)C)=N\O | inactive | inactive | inactive | inactive | inactive | inactive |
| COc1cc2c(cc1OC)CN(C(=O)[C@H](C)N[C@@H](CCc1ccccc1)C(=O)O)[C@H](C(=O)O)C2 | inactive | inactive | inactive | inactive | inactive | inactive |

| Compound | Potency [1] | Potency [2] | Potency [3] | Potency [4] | Potency [5] | Potency [6] |
| --- | --- | --- | --- | --- | --- | --- |
| C=C(C)C1CC=C(C)C(=O)C1 (configuration not stated) | inactive | inactive | inactive | inactive | inactive | inactive |
| CCCCOCC(C)O (configuration not stated) | inactive | inactive | inactive | inactive | inactive | inactive |
| OCC1(CO)COCOC1 | inactive | inactive | inactive | inactive | inactive | inactive |
| Cc1cccc(Cl)c1 | inactive | inactive | inactive | inactive | inactive | inactive |
| CC(=O)CC(=O)OC(C)(C)C | inactive | inactive | inactive | inactive | inactive | inactive |
| OCCN1CCOCC1 | inactive | inactive | inactive | inactive | inactive | inactive |
| COCCc1ccccn1 | inactive | inactive | inactive | inactive | inactive | inactive |
| CCOC(=O)CC1(C)OCC(C)O1 (configuration not stated) | inactive | inactive | inactive | inactive | inactive | inactive |
| Cc1ccc(C)c([N+](=O)[O-])c1 | inactive | inactive | inactive | inactive | inactive | inactive |
| CSc1cnccn1 | inactive | inactive | inactive | inactive | inactive | inactive |
| C=CCOC(=O)CCCCCC | inactive | inactive | inactive | inactive | inactive | inactive |
| O=C(CCCCC(=O)Nc1c(I)cc(I)c(C(=O)O)c1I)Nc1c(I)cc(I)c(C(=O)O)c1I | inactive | inactive | inactive | inactive | inactive | inactive |
| COC(=O)CCCCC(CCSS/C(CCO)=C(\C)N(C=O)Cc1cnc(C)nc1N)SC(C)=O (configuration not stated) | inactive |  | inactive | inactive | inactive |  |
| CCC(C)OC(C)CC (configuration not stated) |  | inactive | inactive | inactive | inactive | inactive |
| CCCCCCCCCCCCCCCCCC#N | inactive |  | inactive | inactive | inactive | inactive |
| C=CCSSCCC |  | inactive | inactive | inactive | inactive | inactive |
